This note sets out measurements from PubChem BioAssay (Tox21).

Where “and” joins values, the source holds several entries; their conditions need not be identical. Equal entries are not always repeated. Inconclusive results are not listed. Some structures have more than one record in an assay (separate samples or runs), and their calls can disagree. Calls of active or inactive are those of the source. Unless noted, calls come from the whole dose curve; as a rule, active = well fitted curve in the direction sought with a large enough effect in the repeat runs; inconclusive = weak or mixed curves; inactive = no such curve, though single readings can be large; an effect the other way counts as inactive or inconclusive.

A short description of assay [1]: qHTS assay to identify small molecule antagonists of the glucocorticoid receptor (GR) signaling pathway - cell viability counter screen (AID 720693). Note: nearly all actives have a fitted effect of over 55% in size. Note: potency is the fitted concentration of half-maximal effect. In general terms: Quantitative high-throughput screening tests each substance at several concentrations.
The nature of assay [2]: qHTS assay for identifying genotoxic compounds that show differential cytotoxicity against isogenic chicken DT40 cell lines with known DNA damage response pathways - wild type cell line (AID 743012). Note: nearly all actives have a fitted effect of over 60% in size. Note: potency is the fitted concentration of half-maximal effect. In short, it runs like this: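 Quantitative HTS on parental DT40 cells: 40 h compound treatment at 37 C/5% CO2, with viability then determined by CellTiter-Glo luminescence. Values serve as the DNA repair-proficient reference for differential cytotoxicity.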

The nature of assay [3]: qHTS assay for identifying genotoxic compounds that show differential cytotoxicity against isogenic chicken DT40 cell lines with known DNA damage response pathways - Rev3 mutant cell line (AID 743014). Note: nearly all actives have a fitted effect of over 55% in size. Note: potency is the fitted concentration of half-maximal effect.
The nature of assay [4]: qHTS assay for identifying genotoxic compounds that show differential cytotoxicity against isogenic chicken DT40 cell lines with known DNA damage response pathways - Rad54/Ku70 mutant cell line (AID 743015). Note: nearly all actives have a fitted effect of over 60% in size. Note: potency is the fitted concentration of half-maximal effect.
Assay [5] is described as follows: qHTS assay to identify small molecule antagonists of the androgen receptor (AR) signaling pathway - cell viability counter screen (AID 743033; note: nearly all actives have a fitted effect of over 45% in size; note: potency is the fitted concentration of half-maximal effect).
Assay [6] has as its target Androgen receptor (Homo sapiens) (UniProt P10275). Nature of the assay: qHTS assay to identify small molecule antagonists of the androgen receptor (AR) signaling pathway (AID 743035; active = well fitted inhibition curve with a large enough effect in the signal ratio in the repeat runs, not every such curve was filed as active; the % refers to the signal ratio; note: potency is the fitted concentration of half-maximal effect). In short, it runs like this: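 Cell line: GeneBLAzer AR-UAS-bla GripTite (HEK293). Stimulus: R1881 added after compound. Exposure: 16 h, 37C, 5% CO2. Readout: LiveBLAzer B/G FRET fluorescence after 2 h at room temperature.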

Assay [7] shares this target. Nature of the assay: qHTS assay to identify small molecule agonists of the androgen receptor (AR) signaling pathway (AID 743036; active = well fitted activation curve with a large enough effect in the signal ratio in the repeat runs, with a control signal flat, not every such curve was filed as active; the % refers to the signal ratio). The essentials:
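Cell-based FRET reporter assay: HEK293 line with a UAS-beta-lactamase construct, compounds added in DMSO, 16 h exposure at 37C, then 2 h substrate step at room temperature and fluorescence intensity read.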

Assay [8] shares this target. Nature of the assay: qHTS assay to identify small molecule agonists of the androgen receptor (AR) signaling pathway using the MDA cell line (AID 743040; note: potency is the fitted concentration of half-maximal effect; for all read-outs here: nearly all actives have a fitted effect of over 20% in size). As to conditions: MDA-kb2 AR-luc cells, MMTV luciferase, 16 h; for activity change: stronger effect = higher value. The essentials:
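Cells plated, 5 h at 37C/0% CO2; compound or DMSO pinned; 16 h at 37C; ONE-Glo added; luminescence measured after 30 min at room temperature. Reporter line: MDA-kb2 with MMTV-luciferase responsive to AR and GR.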

Assay [9] in a line: qHTS assay to identify small molecule antagonists of the androgen receptor (AR) signaling pathway using the MDA cell line - cell viability counter screen (AID 743041; note: nearly all actives have a fitted effect of over 45% in size; note: potency is the fitted concentration of half-maximal effect). In short, it runs like this:
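Cells were plated at 3,000 per well and left 5 h. Compounds in DMSO were then pinned in, followed by R1881. After 16 h at 37C, CellTiter-Fluor fluorescence gave viability.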

Assay [10] addresses Androgen receptor (Homo sapiens) (UniProt P10275). Description: qHTS assay to identify small molecule antagonists of the androgen receptor (AR) signaling pathway using the MDA cell line (AID 743042; note: nearly all actives have a fitted effect of over 55% in size; note: potency is the fitted concentration of half-maximal effect). In short, it runs like this:
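Antagonist mode: compounds plus R1881 agonist added to MDA-kb2 AR-luc cells, incubated 16 h at 37C. Luciferase reporter luminescence quantified, with multiplexed CellTiter-Fluor readout for cell viability.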
% is set by controls: 0 for no effect and ±100 for the full control effect.

Androgen receptor (Homo sapiens), sequence (P10275 whole entry, looked up): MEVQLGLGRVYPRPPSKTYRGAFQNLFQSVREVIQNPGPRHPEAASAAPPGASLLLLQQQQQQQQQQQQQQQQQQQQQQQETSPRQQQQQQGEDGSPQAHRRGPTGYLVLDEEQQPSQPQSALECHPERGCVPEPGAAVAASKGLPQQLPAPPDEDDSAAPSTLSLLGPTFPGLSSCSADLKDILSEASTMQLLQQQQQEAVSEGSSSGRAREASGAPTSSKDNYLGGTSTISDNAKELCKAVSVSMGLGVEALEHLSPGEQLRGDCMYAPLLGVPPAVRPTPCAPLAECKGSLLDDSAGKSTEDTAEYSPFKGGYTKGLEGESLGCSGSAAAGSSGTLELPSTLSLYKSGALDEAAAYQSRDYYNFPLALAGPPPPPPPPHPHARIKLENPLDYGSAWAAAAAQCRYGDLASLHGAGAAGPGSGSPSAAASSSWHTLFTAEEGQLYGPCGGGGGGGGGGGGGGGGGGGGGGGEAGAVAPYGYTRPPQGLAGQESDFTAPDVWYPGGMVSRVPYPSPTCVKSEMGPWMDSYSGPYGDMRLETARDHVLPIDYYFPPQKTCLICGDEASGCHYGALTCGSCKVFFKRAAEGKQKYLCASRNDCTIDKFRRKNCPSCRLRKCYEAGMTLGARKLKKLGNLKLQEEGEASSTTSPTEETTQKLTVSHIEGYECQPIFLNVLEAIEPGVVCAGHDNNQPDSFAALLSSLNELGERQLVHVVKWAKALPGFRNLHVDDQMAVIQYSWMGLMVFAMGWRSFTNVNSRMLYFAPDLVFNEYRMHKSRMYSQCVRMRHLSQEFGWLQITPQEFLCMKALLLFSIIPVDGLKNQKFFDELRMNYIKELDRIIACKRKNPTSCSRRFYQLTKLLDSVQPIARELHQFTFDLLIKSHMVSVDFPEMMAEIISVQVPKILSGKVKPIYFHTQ

Consider `S=c1[nH]c2ccccc2[nH]1`, for which the Potency entry in assay [1], in assay [2], in assay [3], in assay [4], in assay [5] and in assay [6] was “inactive” in each case. Besides, the Potency entry in assay [7], in assay [9] and in assay [10] was “inactive” each time. Further, the Potency in assay [8] is 3.86 µM (active). Moreover, the activity change in [8] (at 70.3 µM (top of the series)) was -1.99% (inactive).

As for `CC(C)=CC1C(C(=O)OCN2C(=O)C3=C(CCCC3)C2=O)C1(C)C` (stereo not drawn), the Potency entry in [1], in assay [3], in [5], in assay [7], in assay [9] and in assay [10] was “inactive” throughout. Moreover, the results for the Potency in assay [2], in [4] and in assay [6] were 43.3 µM (active), 27.3 µM (active) and 43.6 µM (active), respectively. Further, the activity change in assay [8] (at 70.3 µM (top of the series)) was 7.43% (inactive) and -10.5% (inactive).

`CC(C)(c1ccc(OCC2CO2)cc1)c1ccc(OCC2CO2)cc1` (stereo not drawn): the Potency entry in [1], in assay [5], in assay [6], in assay [7], in [9] and in assay [10] was “inactive” in each case. For the same compound, the Potency is 24.3 µM (active) in assay [2]; 2.47 µM (active) and 3.06 µM (active) in assay [3]; 55.2 µM (active) and 27.3 µM (active) in assay [4]. Besides, the activity change in [8] (at 70.3 µM (top of the series)) was -0.897% (inactive); in assay [8] (at 95 µM (top of the series)), -0.522% (inactive).

Regarding `Clc1cccc(C(Cl)(Cl)Cl)n1`, the Potency result in [1], in assay [2], in assay [3], in [4], in assay [5] and in assay [6] was “inactive” each time. Besides, the Potency result in assay [7], in [9] and in assay [10] was “inactive” throughout. Also, in assay [8] (at 70.3 µM (top of the series)), the activity change was 0.42% (inactive) and 1.19% (inactive).

As to `CNC(=O)Oc1cccc2c1OC(C)(C)C2`, the Potency entry in assay [1], in [2], in [4], in assay [5], in assay [7] and in [9] was “inactive” in each case. Further, the Potency entry in assay [10] was “inactive”. The Potency entry in assay [3] is “inactive and 24.3 µM (active)”. Also, the figures for the activity change in assay [8] (at 70.3 µM (top of the series)) and in assay [8] (at 95 µM (top of the series)) were 1.41% (inactive) and 1.74% (inactive), respectively.

As for `CNC(=O)CSP(=S)(OC)OC`, the Potency result in assay [1], in [2], in [3], in assay [4], in assay [5] and in [9] was “inactive” each time.

In the case of `COP(=S)(OC)SCn1nnc2ccccc2c1=O`, the Potency result in assay [1], in assay [5], in [6], in assay [7] and in assay [9] was “inactive” throughout. In addition, the Potency is 43.3 µM (active) in [2]; 60 µM (active) and 61.1 µM (active) in assay [3]; 60 µM (active) and 61.1 µM (active) in assay [4]. Moreover, the activity change in assay [8] (at 70.3 µM (top of the series)) was -2.47% (inactive) and -4.42% (inactive).

For the compound `N#Cc1nn(-c2c(Cl)cc(C(F)(F)F)cc2Cl)c(N)c1S(=O)C(F)(F)F` (stereo not drawn), the Potency entry in assay [1] and in assay [7] was “inactive” throughout. Besides, the Potency in assay [2] was 8.41 µM (active) and 2.75 µM (active); in assay [3], 10.6 µM (active) and 3.88 µM (active); in [4], 9.44 µM (active) and 1.94 µM (active); in [5] it was 15.6 µM (active); in [6], 23.9 µM (active); in assay [10] it was 17.3 µM (active). Also, the activity change was -9.74% (inactive) in assay [8] (at 70.3 µM (top of the series)) and -12% (inactive) in [8] (at 95 µM (top of the series)).

As for `O=C(O)c1nn(Cc2ccc(Cl)cc2Cl)c2ccccc12`, the Potency entry in assay [1], in [2], in assay [3], in [4], in [5] and in assay [6] was “inactive” each time. Also, the Potency entry in [9] and in assay [10] was “inactive” in each case. For the same compound, the activity change in assay [8] (at 70.3 µM (top of the series)) was 1.75% (inactive) and 0.87% (inactive).

Consider `O=[N+]([O-])/N=C1\NCCN1Cc1ccc(Cl)nc1`, for which the Potency result in [1], in assay [2], in assay [5], in assay [6], in [7] and in assay [9] was “inactive” throughout. Further, the Potency entry in assay [10] was “inactive”. The Potency result in assay [3] is “inactive and 8.41 µM (active)”; in [4], “inactive and 5.31 µM (active)”. The activity change in [8] (at 70.3 µM (top of the series)) was 0.161% (inactive) and 4.01% (inactive) and 0.695% (inactive).

Consider `CC(C)(c1ccccc1)c1ccc(O)c(C(C)(C)c2ccccc2)c1`, for which the Potency is 21.7 µM (active) and 24.5 µM (active) in [1]; 21.5 µM (active) and 9.69 µM (active) in assay [2]; 15.2 µM (active) and 8.63 µM (active) in assay [3]; 13.6 µM (active) and 9.69 µM (active) in assay [4]; 48.5 µM (active) and 49 µM (active) in assay [5].

Consider `CS(=O)(=O)NC(=O)c1cc(Oc2ccc(C(F)(F)F)cc2Cl)ccc1[N+](=O)[O-]`, for which the Potency result in [1], in assay [2], in [3], in assay [4], in [5] and in assay [9] was “inactive” in each case.

In the case of `O=[N+]([O-])c1ccc(Cl)c([N+](=O)[O-])c1`, the Potency in [1] is 19.8 µM (active); in assay [2] it was 2.77 µM (active) and 1.72 µM (active); in assay [3], 1.75 µM (active) and 2.17 µM (active); in assay [4], 1.24 µM (active) and 1.93 µM (active); in assay [5], 11.1 µM (active) and 17.4 µM (active); in assay [6], 9.92 µM (active) and 19.5 µM (active). Moreover, the Potency in assay [9] was 15.6 µM (active) and 13.7 µM (active); in assay [10] it was 8.77 µM (active) and 8.63 µM (active). The activity change in assay [8] (at 70.3 µM (top of the series)) was -11.5% (inactive); in assay [8] (at 95 µM (top of the series)), -10.5% (inactive).

For the compound `C=CC(Cl)CCl` (stereo not drawn), the Potency result in [1], in [2], in assay [3], in [4], in assay [5] and in assay [6] was “inactive” each time. The Potency result in assay [7], in [9] and in assay [10] was “inactive” throughout. Moreover, the activity change in assay [8] (at 95 µM (top of the series)) is -0.5% (inactive) and 0.488% (inactive).

In the case of `CCOP(=S)(OCC)OP(=S)(OCC)OCC`, the Potency entry in [1], in [2], in assay [3], in assay [4], in [5] and in [6] was “inactive” throughout. Further, the Potency entry in [7], in assay [9] and in [10] was “inactive” throughout. Also, the activity change in assay [8] (at 70.3 µM (top of the series)) was -0.0098% (inactive).

Consider `COP(=S)(OC)Oc1ccc(S(=O)(=O)N(C)C)cc1`, for which the Potency result in assay [1], in assay [5], in assay [6], in assay [7] and in [9] was “inactive” each time. In addition, the Potency is 19.3 µM (active) in assay [2]; “inactive and 24.3 µM (active)” in assay [3]; “inactive and 34.4 µM (active)” in assay [4]; “inactive and 61.1 µM (active)” in assay [10]. In addition, the activity change in [8] (at 70.3 µM (top of the series)) is -0.992% (inactive) and -9.46% (inactive).

`CCC[CH2][Sn]([Cl])([CH2]CCC)[CH2]CCC`: the Potency was 1.1 µM (active) in assay [1]; 546 nM (active) and 486 nM (active) in assay [2]; 434 nM (active) and 344 nM (active) in [3]; 487 nM (active) and 386 nM (active) in [4]; 618 nM (active) and 1.1 µM (active) in assay [5]; 1.22 µM (active) and 2.17 µM (active) in [9].
